# Measured values: PubChem BioAssay AID1851 (National Center for Advancing Translational Sciences (NCATS), 2009)
# Values joined by “and” are separate entries in the source; they are usually repeats but may differ in a detail not shown here. Identical values can stand only once. The campaign covered roughly 16,000 compounds. About 2,600 (16%) were called active. Not shown: some 20% with an inconclusive outcome. A selection follows. Values without a mark were called inactive. Calls come from the whole dose curve; as a rule, active = well fitted curve in the direction sought with a large enough effect; inconclusive = small, poorly fitted or top-dose-only effect, or effect the other way; inactive = no such curve, though single readings can be large or run the other way.
# Target: Cytochrome P450 2D6 (Homo sapiens) (UniProt P10635)
# Experiment: Cytochrome panel assay with activity outcomes
# Details: recombinant CYP, pro-luciferin dealkylation, luminescence, p450-cyp2d6; series mostly up to 57.1 µM; activity, negative = inhibition: at the top concentration
# % is set by controls: 0 for no effect and ±100 for the full control effect.
# Chain of Cytochrome P450 2D6 (Homo sapiens) (P10635 whole entry, looked up): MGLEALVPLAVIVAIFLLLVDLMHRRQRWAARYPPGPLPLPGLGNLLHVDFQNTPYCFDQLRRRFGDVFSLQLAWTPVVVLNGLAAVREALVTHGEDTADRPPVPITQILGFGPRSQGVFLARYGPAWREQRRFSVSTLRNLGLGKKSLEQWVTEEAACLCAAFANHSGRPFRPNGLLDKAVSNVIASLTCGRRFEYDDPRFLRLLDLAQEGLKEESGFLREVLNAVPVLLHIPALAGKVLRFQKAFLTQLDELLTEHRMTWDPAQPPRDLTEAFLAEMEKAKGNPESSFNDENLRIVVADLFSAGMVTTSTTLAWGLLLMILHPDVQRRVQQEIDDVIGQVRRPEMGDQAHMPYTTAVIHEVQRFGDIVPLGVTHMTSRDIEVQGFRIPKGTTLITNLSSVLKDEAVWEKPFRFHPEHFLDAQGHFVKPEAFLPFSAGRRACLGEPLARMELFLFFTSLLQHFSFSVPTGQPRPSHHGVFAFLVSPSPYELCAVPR
SMILES,"activity, negative = inhibition",AC50
CCCOc1ccc(-c2nc(N)n[nH]2)cc1,-9.35%,
COc1ccccc1N1CCN(CCCCNC(=O)c2ccc3ccccc3c2)CC1,,3.16 µM (active) and 3.98 µM (active)
O=C(NC1CCCC1)C1CC(c2ccc(F)cc2)=NO1 (stereo unspecified),10.7%,
Cc1cccc(C)c1NC(=O)CS(=O)CC(=O)Nc1ccc(F)cc1F (stereo unspecified),-20.9%,
COc1ncc2nc(CCc3ccccc3)c(=O)n(CCc3ccccc3)c2n1,-5.83%,
CCc1cc(Cl)c(OC)c(C(=O)NC[C@@H]2CCCN2CC)c1O,,0.0501 µM (active)
Cc1cc(CNC(=O)[C@@H]2C[C@H]2[C@@H](NP(=O)(c2ccccc2)c2ccccc2)c2ccccc2)nn1C,4.62%,
CS(=O)(=O)Nc1cccc(-c2ccc3ncnc(NC4CC4)c3c2)c1,-5.59%,
Cc1cc(NC(=O)C2=C(O)c3ccccc3S(=O)(=O)N2C)no1,-6.72% [at 25.6 µM],
CCOc1cc(/C=C2\CCC/C(=C\c3cc(Cl)c(O)c(OCC)c3)C2=O)cc(Cl)c1O,-20.4%,
Cc1ccc(SCC(=O)NNC(=O)C2CCCCC2)cc1,-7.86%,
CC(C)[C@@H]1O[C@H](/C=C\c2ccccc2)OCC1(C)C,-1.61% [at 11.4 µM],
CCCCNC(=O)C1CCN(Cc2ccccn2)CC1,,8.91 µM (active)
CCn1c(-c2nonc2NC(=O)c2ccccc2)nc2ccccc21,25.6%,
O=C1[C@H]2[C@H]3[C@H](O)[C@H](O)C/C(=N/OC[C@@H](O)COCc4ccco4)[C@H]3CC[C@@H]2C(=O)N1Cc1ccc2c(c1)OCO2,3.67% [at 11.4 µM],
N=C(N)SCCSC(=N)N,5.17% [at 11.4 µM],
Cc1cc2nnc(SCC(=O)OC(C)C)n2c2ccccc12,-7.14%,
COc1ccc2c(C)cc(N3CCOCC3)nc2c1,-26.1%,
CC1CCCC(C)N1CCNC(=O)Cn1nc(-c2ccccc2)ccc1=O (stereo unspecified),,22.4 µM (active)
CN1CCN(C(=O)c2ccc3c(=O)n4c(nc3c2)CCCCC4)CC1,5.28%,
CCCCCCCCN[C@@H](C)[C@H](O)c1ccc(SC(C)C)cc1,,1 µM (active)
COC(=O)CSc1nnc(CNc2ccc(Cl)cc2)n1-c1ccccc1,-11.7%,
N=C(N)SCC(=O)O,-6.02% [at 11.4 µM],

SMILES,"activity, negative = inhibition",AC50
NC(N)=NC(N)=Nc1ccc(S(N)(=O)=O)cc1,4.99% [at 11.4 µM],
COc1ccc(N=Cc2ccc(CNS(=O)(=O)c3ccc(Cl)cc3)o2)cc1,15.2%,
COc1ccc(CCNC(=O)C2CCN(S(=O)(=O)c3cccc4nsnc34)CC2)cc1OC,-16.1%,
O=C1CCC(c2ccccc2)(c2ccccc2)CC1,9.99% [at 11.4 µM],
N#Cc1cccc(NC(=O)N2CCC3(CC2)CCN(C(=O)c2cccc(F)c2)CC3)c1,-13.4%,
O=C(CN1CCN(c2ccc(Cl)cc2)CC1)Nc1ccc(F)c(F)c1,,3.55 µM (active)
COc1ccccc1NC(=O)[C@H](COCc1ccccc1)NC(=O)OC(C)(C)C,-16.4%,
CN1CCN(CCCBr)CC1,3.38% [at 11.4 µM],
O=C(CCc1nc(-c2ccccc2)c(-c2ccccc2)o1)OCc1ccc(Cl)cc1,-26.9%,
Cc1cc(C)cc(-n2nnnc2-c2cn(C)nc2C(F)(F)F)c1,-20.2%,
CCC(C)NS(=O)(=O)c1ccc(NC(=O)CCC2CCCCC2)cc1 (stereo unspecified),-5.09%,
COc1ccccc1OCc1ccc(C(=O)N(C)C)o1,-26.7%,
Cn1c(=O)n(-c2ccc(Cl)cc2)c(=O)c2c3c(sc21)COC(C)(C)C3,7.91%,
Cc1ccccc1C(=O)Nc1ccc(C(=O)NNC(=O)CCCOc2ccc(Cl)cc2Cl)cc1,-9.11%,
O=C(Nc1ncc(Cc2cccc(Cl)c2)s1)C1=NCCN1,-16.7%,
O=S(=O)(O)c1ccc2c(N=Nc3cccc4ccccc34)c(O)c(S(=O)(=O)O)cc2c1,5.03% [at 11.4 µM],
Oc1ccc2ccccc2c1/C=C\c1ccc2c(Br)cc(Br)c(O)c2n1,-2.53% [at 11.4 µM],
Cc1ccc(-c2csc(N3CCC(NS(=O)(=O)c4ccc5c(c4)OCCO5)CC3)n2)cc1,3.86%,
Cc1cc(-c2cccc([N+](=O)[O-])c2)nc2ccc3ccccc3c12,1.13%,
O=C1CC(c2ccccc2)Cc2nc(N3CCc4ccccc4C3)ncc21 (stereo unspecified),-15.2%,
CCc1ncc(CO)n1Cc1cccc2ccccc12,-6.66% [at 11.4 µM],
COc1ccccc1OC[C@H](O)COC(N)=O,2.23% [at 25.6 µM],
COc1cc(NC(=O)Cc2c(C(=O)O)[nH]c3ccccc23)cc(OC)c1OC,8.14%,

SMILES,"activity, negative = inhibition",AC50
CC(C)C1NC(=S)N(Cc2ccccc2)C1=O (stereo unspecified),10%,
Cc1ccccc1CN1CCN(CC(=O)NCCCN2CCN(c3ccc(F)cc3)CC2)C1=O,,6.31 µM (active)
COc1ccc(C(OCCN2CCC[C@@H](C(=O)O)C2)(c2ccc(OC)cc2)c2ccc(OC)cc2)cc1,5.69%,
CN1CCN(c2ncnc3ccc(-c4ccccc4C#N)cc23)CC1,-6.68%,
O=C1N=C(N2CCOCC2)S/C1=C\C=C/c1ccccc1,-13.9%,
CN(C)c1ncc2nc(-c3ccccc3)c(=O)n(CCC#N)c2n1,,1 µM (active)
Cc1[nH]nc(-c2ccc(O)cc2O)c1-c1ccc(Cl)cc1,,3.55 µM (active)
O=C(Cn1cnc2ccccc21)NC(c1ccccc1)c1ccccc1,,7.08 µM (active)
COc1cccc(C(C#N)N2N=C(C)CC2(C)C)c1O (stereo unspecified),-3.53%,
O=C1C[C@H](c2ccccc2)[C@@H](c2ccc(Br)cc2)O1,-20.8% [at 11.4 µM],
CO[C@H]1COC(=O)C/C=C\[C@H](C)[C@@H](NS(=O)(=O)c2ccc(C)cc2)COC(=O)C/C=C\[C@@H]1C,3.82% [at 11.4 µM],
COc1ncc2nc(-c3cn(C)c4ccccc34)c(=O)n(C)c2n1,3.38%,
O=c1c(-c2ccccc2)nc2cnc(N3CCOCC3)nc2n1Cc1cccs1,10.8%,
CN(C)S(=O)(=O)Nc1ccccn1,-5.07% [at 11.4 µM],
CN(C)CCOC(=O)[C@@H](c1ccccc1)C1(O)CCCC1,-6.43% [at 25.6 µM],
Cc1ccc(CNC(=O)CCc2c(C)nc3ncnn3c2C)cc1,-4.52%,
COc1ccc(OC)c(NC(=O)CC(Cc2ccccc2OC)C(=O)O)c1 (stereo unspecified),25%,
O=C(O)[C@@H](O)[C@@H](O)[C@@H](O)[C@@H](O)c1nc2ccccc2s1,-1.94% [at 11.4 µM],
O=C(O)[C@@H]1[C@@H](C(=O)NCc2ccccn2)[C@@H]2C=C[C@@H]1O2,8.57% [at 11.4 µM],
COc1ccc(C(=O)N2CCC3(CCN(C)CC3)CC2)cc1,-0.103%,
Cn1cc(-c2nc3cncnc3n(Cc3ccccc3Cl)c2=O)c2ccccc21,0.741%,
CN(C)C(=O)c1ccc(-c2cncnc2NCCN2CCOCC2)cc1,-9.47%,
Clc1cccc(Cl)c1CSc1nnc(/C=C/c2ccccc2)o1,,28.2 µM (active)

SMILES,"activity, negative = inhibition",AC50
CCOc1ccc(N=C2NC(=O)C(CC(=O)O)S2)cc1 (stereo unspecified),-2.86%,
O=C1CN2CCN(CC2)CC(=O)Nc2ccc(cc2)S(=O)(=O)c2ccc(cc2)NC(=O)CN2CCN(CC2)CC(=O)Nc2ccc(cc2)S(=O)(=O)c2ccc(cc2)N1,0.0037% [at 11.4 µM],
Cc1cc(=O)oc2cc(O)c(CN(C)CC(=O)O)cc12,-1.55% [at 11.4 µM],
COc1ccc(C2C(=O)N(C3CCCCCC3)CC(=O)N2Cc2ccccc2)cc1OC (stereo unspecified),-2.33%,
Cc1cc(C)n(C(=O)c2cc3c(s2)CCCC3)n1,-10.8%,
O=C(NCCN1CCCCC1)c1ccc(I)cc1,,10 µM (active)
O=C(O)CN(CCN(CC(=O)O)CC(=O)O)CC(=O)O.[Cu],2.44% [at 11.4 µM],
COc1cnc(-c2ccccn2)nc1Oc1ccc(Cl)c2ccccc12,-13.3%,
Clc1ccc2oc(-c3cccnc3)nc2c1,6.45%,
O[C@@H](COc1ccc(Cl)cc1Cl)CN1CCCC1,,0.316 µM (active)
COc1ccccc1CNc1ccnc(-c2ccccc2Cl)n1,,12.6 µM (active)
COC(=O)C1CSC(C(=O)OC)N1C(=O)Nc1c(C)cccc1C (stereo unspecified),19.8%,
O=C(c1ccc(Oc2ccc(C(F)(F)F)cn2)cc1)N1CCN(c2ccccc2)CC1,3.28%,
CCOC(=O)C(=Cc1ccc(F)cc1)C(=O)OCC,-19%,
COc1cc(C(=O)N2CCN(C(=O)c3ccccc3)CC2)cc(OC)c1OC,-0.531%,
Cn1cccc1C(=O)N1CCC2(CCCN(Cc3ccccc3)C2)CC1,,10 µM (active)
COC(Cc1nnc(SC)n1-c1ccccc1)OC,10.6%,
NC(N)=N/N=C\c1ccc(C2CCNCC2)cc1,-11% [at 11.4 µM],
COc1cccc(NC(=O)CSc2nnc(CN3CCOCC3)n2C)c1,-4.66%,
CCOc1ccccc1CNCCN1CCOCC1,,12.6 µM (active)
O=C(CSc1nnnn1-c1ccccc1)NCc1cccs1,,2.51 µM (active)
Cc1ccc(-n2c(N)c(C(=O)NCc3ccco3)sc2=S)cc1,-9.85%,
